# According to PubChem BioAssay AID743286 (National Center for Advancing Translational Sciences (NCATS), 2014):
# In all, about 1,100 compounds went through this assay and about 340 (31%) were called active. Roughly 40% stayed inconclusive and do not appear here. Not all results are given here. Values without a mark were called inactive. Calls follow the shape of the dose curve; as a rule, active = well fitted inhibition curve with a large enough effect; inconclusive = small, poorly fitted or top-dose-only effect; inactive = flat fitted curve, though single readings scatter.
# Target: Phosphatidylinositol 5-phosphate 4-kinase type-2 alpha (Homo sapiens) (UniProt P48426)
# Sequence (P48426 whole entry, looked up): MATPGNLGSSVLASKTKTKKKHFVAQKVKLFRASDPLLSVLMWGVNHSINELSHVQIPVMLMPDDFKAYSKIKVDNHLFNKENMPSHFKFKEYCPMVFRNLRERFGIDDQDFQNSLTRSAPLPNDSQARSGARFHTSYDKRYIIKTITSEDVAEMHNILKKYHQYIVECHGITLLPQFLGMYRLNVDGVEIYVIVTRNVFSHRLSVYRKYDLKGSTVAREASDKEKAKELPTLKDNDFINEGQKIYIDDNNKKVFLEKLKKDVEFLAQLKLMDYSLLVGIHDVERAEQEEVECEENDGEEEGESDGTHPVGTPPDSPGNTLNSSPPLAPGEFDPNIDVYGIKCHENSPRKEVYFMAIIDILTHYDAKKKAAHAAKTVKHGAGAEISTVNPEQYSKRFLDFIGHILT
# Experiment: qHTS for Inhibitors of PI5P4K: Confirmation in Primary Assay; also: nearly all actives have a fitted effect of over 65% in size
# Conditions: PI5P4Kalpha enzyme, ADP-Glo luminescence, 60 min; series mostly up to 76.9 µM; activity change, negative = inhibition: at the top concentration
# Outline: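 Human PI5P4Kα activity was measured as ADP generation using ADP-Glo luminescence. Reactions ran 60 minutes at room temperature with 5 microM ATP in buffered conditions at pH 7.4 containing 5% DMSO.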
# % is scaled to controls: 0 for no effect and ±100 for the full control effect; potency is read from the fitted curve at half-maximal effect.
SMILES,"activity change, negative = inhibition [%]",Potency
COc1ccc(S(=O)(=O)N2CCCC(C(=O)Nc3cccnc3)C2)cc1Cl (stereo not given),-1.94,–
CCCn1c(=O)c2[nH]c(-c3ccc(S(=O)(=O)O)cc3)nc2n(CCC)c1=O,–,14.1 µM (active)
CN(C(=O)c1ccc(Br)o1)C1CCS(=O)(=O)C1 (stereo not given),6.38,–
Cc1csc(NC(=O)CSc2sc3c(O)cc(=O)[nH]c3c2C#N)n1,–,14.1 µM (active)
O=C(NCCCN1CCOCC1)c1sc2cc([N+](=O)[O-])ccc2c1Cl,–,14.1 µM (active)
CCc1ccc(N2CSC3=C(C#N)C(c4cccs4)CC(=O)N3C2)cc1 (stereo not given),–,12.6 µM (active)
CC(=O)c1ccc(NC(=O)c2cnn3ccccc23)cc1,–,3.55 µM (active)
Cc1ccc(-c2cc(C(=O)O)c3cc(Br)ccc3n2)o1,–,25.1 µM (active)
COCCOC(=O)c1[nH]c2c(c1C)C(=O)CC(c1ccco1)C2 (stereo not given),–,15.8 µM (active)
O=S1(=O)CC(N2CCSCC2)CN1Cc1cn(Cc2ccc(F)cc2)nn1 (stereo not given),0.289,–
COCCn1nnnc1C(c1cc2cc(OC)c(OC)cc2[nH]c1=O)N1CCN(c2ccc(O)cc2)CC1 (stereo not given),-13.5,–
O=C(COC(=O)c1ccc(NS(=O)(=O)c2cccs2)cc1O)Nc1nc2ccccc2s1,–,20 µM (active)
COc1ccc(N2CSC3=C(C#N)C(c4cccc(OC)c4OC)CC(=O)N3C2)cc1 (stereo not given),–,7.08 µM (active)
CN(c1cccc(NC(=O)c2ccc(N(C)S(=O)(=O)c3ccccc3)cc2)c1)S(C)(=O)=O,2.47,–
NC(=O)c1c(NC(=O)CN2CCCC2)sc2c1CCCC2,-1.83,–
O=S(=O)(O)c1cc(O)c2cc(Nc3ccccc3)ccc2c1,–,2 µM (active)
O=S(=O)(NCCC1=CCCCC1)c1cccc(S(=O)(=O)N2CCOCC2)c1,-9.09,–
O=C(CSc1nc(-c2ccccc2)cc(=O)[nH]1)N1CCc2ccccc21,1.95,–
N#Cc1ccc(COC(=O)CC(NC(N)=O)c2ccc(Cl)cc2)cc1 (stereo not given),-7.64,–
Cc1ccn2c(NC3CCCC3)c(-c3cccs3)nc2c1,6.53,–
Cc1ccc(C(c2nnnn2CS(=O)(=O)c2ccc(C)cc2)N2CCC(C)CC2)cc1 (stereo not given),11.4,–
CCCCNC(=O)C1(C)CCC(=O)N1c1cc(C(C)(C)C)nn1C (stereo not given),4.31,–
COC(=O)CNC(=O)C1Cc2ccccc2CN1S(=O)(=O)c1cccs1 (stereo not given),-1.95,–
Cc1cc(C(=O)Nc2cccc3c2O[C@@H](CN(C)S(C)(=O)=O)[C@H](C)CN([C@@H](C)CO)C3=O)n(C)n1,4.38,–
COc1cc(Br)cc(CNc2ccc(F)c([N+](=O)[O-])c2)c1O,4.43,–

SMILES,"activity change, negative = inhibition [%]",Potency
CC[C@]12c3[nH]c4cc(-c5ccco5)ccc4c3CCN1C(=O)[C@@H](CC(=O)NCCC1=CCCCC1)C[C@@H]2C(=O)N1CCN(C(=O)c2ccco2)CC1,-10.8,–
Cc1cc2[nH]c3c4ccccc4nc(C)c3c2cc1C,–,28.2 µM (active)
Cc1noc(C)c1CCC(=O)N1CCCC(CCC(=O)NCc2ccc(F)c(F)c2)C1 (stereo not given),6.69,–
Cc1ccc([N+](=O)[O-])cc1NC(=O)CCSc1ccc(Cl)cc1,11.2,–
COc1cccc2cc(C(C)N(CCCN3CCOCC3)C(=O)Nc3ccccc3)oc12 (stereo not given),1.88,–
COc1ccc(OC)c(NC(=O)CN(Cc2ccc(F)cc2)C2CCCCC2)c1,-1.93,–
CCOc1ccc(C(Nc2cccnc2)c2cc(Cl)c3cccnc3c2O)cc1 (stereo not given),–,6.31 µM (active)
OCCCNc1nccc(-c2cc(Nc3cccc(Cl)c3)ncn2)n1,–,14.1 µM (active)
S=C(NCc1ccco1)NCc1ccco1,–,14.1 µM (active)
Cc1cc(C)c(NC(=O)OCCN2CCOCC2)c(C)c1,-2.26,–
Cc1ccc(-c2csc3ncnc(NCCC(=O)O)c23)cc1C,–,14.1 µM (active)
CC1CCCCN1C(=O)Cn1cnc2cc([N+](=O)[O-])ccc2c1=O (stereo not given),-5.4,–
c1coc(-c2ccc3nncn3c2)c1,–,15.8 µM (active)
O=C(c1ccc(F)cc1)c1cc2ccc(O)cc2oc1=O,–,10 µM (active)
NC(=O)c1ccsc1NC(=O)c1ccc([N+](=O)[O-])o1,–,12.6 µM (active)
N#Cc1c(SCC(=O)Nc2nc3ccc(Br)cc3s2)sc2c(O)cc(=O)[nH]c12,–,4.47 µM (active)
Cc1cc2ccccc2nc1SCC(=O)NC1CCCC1,3.8,–
Cn1nnnc1Sc1ncnc2scc(-c3ccccc3C(F)(F)F)c12,–,17.8 µM (active)
O=C(NC1CCC(O)CC1)c1cc(-c2ccco2)nc2ccccc12 (stereo not given),–,12.6 µM (active)
Cc1ccc(-c2csc(NC(=O)c3ccc(Br)cc3)c2C(=O)O)cc1,–,14.1 µM (active)
Cc1c(Cl)cccc1NC(=O)Cn1nnc(C(=O)NCc2cccs2)c1N,-10.6,–
COC(=O)CSc1nc(C)cc(C)n1,1.95,–
Cc1csc(NC(=O)c2cc(-c3ccco3)nc3ccccc23)n1,–,10 µM (active)
NC(=O)c1ccsc1NC(=O)COC(=O)c1ccccc1F,–,22.4 µM (active)
COCCCNC(=O)c1ccc2c(=O)n(CC3CCCO3)c(=S)[nH]c2c1 (stereo not given),-8.52,–
